{"source": "PubChem BioAssay (EPA / NIEHS)", "note": "Inconclusive results are not listed. Active and inactive are the calls of the source. How the source made its calls: active means hit-call score of the fitted dose curve at least 0.9, where 1 is the maximum; inconclusive means response in the unintended direction; inactive means score below 0.9."}
{"biological_target": "Androgen receptor (Homo sapiens) (UniProt P10275)", "sequence (P10275 whole entry, looked up)": "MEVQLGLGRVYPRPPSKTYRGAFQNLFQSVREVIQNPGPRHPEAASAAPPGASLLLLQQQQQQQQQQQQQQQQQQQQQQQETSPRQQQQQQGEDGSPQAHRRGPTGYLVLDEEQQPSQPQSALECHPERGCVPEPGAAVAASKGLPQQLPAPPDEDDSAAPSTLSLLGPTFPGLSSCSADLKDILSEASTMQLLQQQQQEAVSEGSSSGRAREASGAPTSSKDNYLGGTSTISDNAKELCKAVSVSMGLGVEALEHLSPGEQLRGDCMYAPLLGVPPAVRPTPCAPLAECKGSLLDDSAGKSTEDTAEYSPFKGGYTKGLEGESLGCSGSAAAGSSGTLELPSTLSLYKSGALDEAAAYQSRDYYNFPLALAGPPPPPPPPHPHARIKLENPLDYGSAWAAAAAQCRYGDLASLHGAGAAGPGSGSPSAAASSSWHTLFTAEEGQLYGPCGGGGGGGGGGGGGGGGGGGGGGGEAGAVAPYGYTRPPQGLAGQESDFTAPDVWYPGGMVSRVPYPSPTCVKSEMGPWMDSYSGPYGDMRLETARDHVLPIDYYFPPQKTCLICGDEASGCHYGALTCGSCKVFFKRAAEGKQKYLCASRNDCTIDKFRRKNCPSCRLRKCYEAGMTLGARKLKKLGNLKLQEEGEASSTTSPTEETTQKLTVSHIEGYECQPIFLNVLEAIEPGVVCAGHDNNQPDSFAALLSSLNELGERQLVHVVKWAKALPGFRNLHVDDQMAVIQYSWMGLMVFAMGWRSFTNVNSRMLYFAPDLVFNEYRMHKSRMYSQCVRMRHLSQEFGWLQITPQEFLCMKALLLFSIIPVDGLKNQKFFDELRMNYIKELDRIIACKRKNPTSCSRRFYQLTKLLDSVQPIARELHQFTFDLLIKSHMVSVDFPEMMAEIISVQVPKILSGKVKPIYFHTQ", "test": "ATG_AR_TRANS: Attagene TRANS-FACTORIAL HepG2 Assay for human Androgen Receptor (AR) (AID 2282973)", "settings": "HepG2 Attagene TRANS-FACTORIAL AR reporter transcription", "experimental": "ATG_TRANS is a cell-based, multiplexed-readout assay that uses HepG2, a human liver cell line, with measurements taken at 24 hours after chemical dosing in a 24-well plate.ATG_AR_TRANS is one of 30 assay component(s) measured or calculated from the ATG_TRANS assay. It is designed to make measurements of mRNA induction, a form of inducible reporter, as detected with fluorescence intensity signals by Reverse transcription polymerase chain reaction (RT-PCR) and Capillary electrophoresis technology.Data from the assay component ATG_AR_TRANS was analyzed into 1 assay endpoint. This assay endpoint, ATG_AR_TRANS, was analyzed in the positive analysis fitting direction relative to DMSO as the negative control and baseline of activity. Using a type of inducible reporter, measures of mRNA for gain-of-signal activity can be used to understand the reporter gene at the transcription factor-level as they relate to the gene AR. Furthermore, this assay endpoint can be referred to as a primary readout, because this assay has produced multiple assay endpoints where this one serves a reporter gene function. To generalize the intended target to other relatable targets, this assay endpoint is annotated to the nuclear receptor intended target family, where the subfamily is steroidal.\nHuman liver HepG2 cells are transiently transfected with multiple reporter transcription units (MRTUs) in 6-well plates using FuGene 6 reagent (Roche; 3 ml FuGene/1 mg DNA). The MRTU constructs are regulated by a cis-regulating element (promoter). […] A major difference between the CIS and TRANS system is that in CIS activities of endogenous TFs are measured, whereas the TRANS assay evaluates changes in activities of exogenous, chimeric NR-Gal4 proteins. […] At the end of 24 hour incubation, total RNA was isolated using TriZol reagent (Invitrogen). The isolated RNA is then reverse-transcribed using oligo(dT) primer and Mo-MLV reverse transcriptase (Invitrogen) with DNAse I (Ambion) treatment for 30 min. The one-tenth of the produced cDNA was amplified by PCR using Taq DNA polymerase (Invitrogen) and two reporter sequence-specific primers. The PCR products were fluorescently labeled by primer extension with 6-arboxyfluorescein (6-FAM) 5'-labeled reporter sequence-specific primer (2 min at 95 C, 20 s at 68 C and 10 min at 72 C) and these products were digested with 5U of HpaI (New England Biolabs) for 2h at 37 C. The fragments were purified using Qiaquick PCR columns (Qiagen), analyzed on an ABI 3130xL genetic analyzer (Applied Biosystems) with peak positions identified by using a set of X-rhodamine (ROX)-labeled MapMarker1000 molecular weight standards (BioVentures). The raw capillary electrophoresis data was processed using Attagraph software (Attagene)."}
{"smiles": "O=CC=O", "outcome": "inactive"}
{"smiles": "CC12CC1(C)C(=O)N(c1cc(Cl)cc(Cl)c1)C2=O", "note": "(centres undefined)", "outcome": "inactive"}
{"smiles": "CCOP(=S)(OCC)Oc1nc(Cl)c(Cl)cc1Cl", "outcome": "inactive"}
{"smiles": "O=C1C2(Cl)C3(Cl)C4(Cl)C(Cl)(Cl)C5(Cl)C3(Cl)C1(Cl)C5(Cl)C24Cl", "note": "(centres undefined)", "outcome": "inactive"}
{"smiles": "c1cc[c]([Hg][c]2ccccc2)cc1", "outcome": "inactive"}
{"smiles": "CC(C)CCCCCCOC(=O)c1ccccc1C(=O)OCCCCCCC(C)C", "outcome": "inactive"}
{"smiles": "O=c1[nH]c(=O)[nH]c(=O)[nH]1", "outcome": "inactive"}
{"smiles": "COP(=O)(OC)O/C(=C\\Cl)c1cc(Cl)c(Cl)cc1Cl", "outcome": "inactive"}
{"smiles": "O=C(c1ccccc1)C(Cl)Cl", "outcome": "inactive"}
{"smiles": "CCSC(C)CC1CC(=O)C(C(CC)=NOC/C=C/Cl)=C(O)C1", "note": "(centres undefined)", "outcome": "inactive"}
{"smiles": "COP(=O)(OC)OC", "outcome": "inactive"}
{"smiles": "CCc1ccccc1C", "outcome": "inactive"}
{"smiles": "Cc1ccccc1C(=O)Nc1cccc(OC(C)C)c1", "outcome": "inactive"}
{"smiles": "Oc1c(I)cc(I)cc1I", "outcome": "inactive"}
{"smiles": "COP(=S)(OC)Oc1ccc(S(=O)(=O)N(C)C)cc1", "outcome": "inactive"}
{"smiles": "Cl/C=C\\C[N+]12CN3CN(CN(C3)C1)C2", "outcome": "inactive"}
{"smiles": "CCC(=O)C(CC(C)N(C)C)(c1ccccc1)c1ccccc1", "note": "(centres undefined)", "outcome": "inactive"}
{"smiles": "CCC1(c2ccc(N)cc2)CCC(=O)NC1=O", "note": "(centres undefined)", "outcome": "inactive"}
{"smiles": "C[C@H]1CCCC(=O)CCC/C=C/c2cc(O)cc(O)c2C(=O)O1", "outcome": "inactive"}
{"smiles": "Cc1ccc2ccccc2c1C", "outcome": "inactive"}
{"smiles": "COP(=S)(OC)Oc1cc(Cl)c(Cl)cc1Cl", "outcome": "inactive"}
{"smiles": "Cc1cc(=O)[nH]o1", "outcome": "inactive"}
{"smiles": "C=CC(=O)OCCCCCC(C)C", "outcome": "inactive"}
{"smiles": "CC(C)(C)CC(C)(C)c1ccc(O)cc1", "outcome": "inactive"}
{"smiles": "Clc1ccc(COC(Cn2ccnc2)c2ccc(Cl)cc2Cl)cc1", "note": "(centres undefined)", "outcome": "inactive"}
{"smiles": "CN(CCCC(=O)c1cccnc1)N=O", "outcome": "inactive"}
{"smiles": "CCCCCCCCc1ccc(O)cc1", "outcome": "inactive"}
{"smiles": "COP(=S)(OC)Oc1ccc(Sc2ccc(OP(=S)(OC)OC)cc2)cc1", "outcome": "inactive"}
{"smiles": "COS(=O)(=O)c1ccc(C)cc1", "outcome": "inactive"}
